# According to PubChem BioAssay AID1159580 (chemical genetic matrix, 2015):
# “And” between values parts separate entries of the source, which are not always exact repeats. Identical values can stand only once. The whole screen tested about 5,500 compounds, of which about 2,000 (36%) were called active. Another 18% or so got no clear call; they are omitted. The list shows a part of the results. Unmarked numbers belong to inactive results. Cut-off read from the data, not from the text of the source: active = normalized growth mostly below about 0.91 (no sharp cut-off); inconclusive = no clear call, values can overlap the other calls; inactive = mostly above about 0.92.
# Assay: chemical genetic growth profiling, strain panel (AID 1159580);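 note: tested at 20 µM; growth read once vehicle control cultures reached saturation at 30 °C; 1 = growth at the plate median or of vehicle wells; lower values mean less growth of the strain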
# Conditions: S. cerevisiae deletion strains, growth OD
structure (smiles),measurement,setting,value
COc1cc(C/C=C/c2ccccc2)c(OC)cc1O,normalized growth,"locus YAL013W, strain DEP1, active compounds read low",0.989
same,normalized growth,"locus YAL021C, strain ccr4, active compounds read low",0.901 (active)
same,normalized growth,"locus YAL026C, strain drs2, active compounds read low",0.936
same,normalized growth,"locus YAL030W, strain snc1, active compounds read low",0.956
same,normalized growth,"locus YBL061C, strain skt5, active compounds read low",0.964
same,normalized growth,"locus YBR009C, strain hhf1, active compounds read low",0.969
same,normalized growth,"locus YBR021W, strain FUR4, active compounds read low",1.04
same,normalized growth,"locus YBR023C, strain chs3, active compounds read low",0.95
same,normalized growth,"locus YBR171W, strain sec66, active compounds read low",0.962
same,normalized growth,"locus YBR229C, strain ROT2, active compounds read low",0.979
same,normalized growth,"locus YBR231C, strain swc5, active compounds read low",0.942
same,normalized growth,"locus YBR279W, strain paf1, active compounds read low",0.95
same,normalized growth,"locus YCL011C, strain gbp2, active compounds read low",0.936
same,normalized growth,"locus YCL016C, strain dcc1, active compounds read low",0.944
same,normalized growth,"locus YCL029C, strain bik1, active compounds read low",0.962
same,normalized growth,"locus YCL061C, strain MRC1, active compounds read low",0.967
same,normalized growth,"locus YCL069W, strain vba3, active compounds read low",0.98
same,normalized growth,"locus YCR088W, strain abp1, active compounds read low",0.958
same,normalized growth,"locus YDL005C, strain med2, active compounds read low",0.948
same,normalized growth,"locus YDL035C, strain GPR1, active compounds read low",1.04
same,normalized growth,"locus YDL040C, strain nat1, active compounds read low",0.973
same,normalized growth,"locus YDL074C, strain BRE1, active compounds read low",1.01
same,normalized growth,"locus YDL101C, strain DUN1, active compounds read low",0.951
same,normalized growth,"locus YDL185W, strain tfp1, active compounds read low",0.932
same,normalized growth,"locus YDL192W, strain arf1, active compounds read low",0.982
same,normalized growth,"locus YDR001C, strain nth1, active compounds read low",0.966
same,normalized growth,"locus YDR069C, strain doa4, active compounds read low",0.943
same,normalized growth,"locus YDR101C, strain arx1, active compounds read low",1.03
same,normalized growth,"locus YDR137W, strain rgp1, active compounds read low",0.939
same,normalized growth,"locus YDR159W, strain sac3, active compounds read low",1
same,normalized growth,"locus YDR162C, strain NBP2, active compounds read low",0.993
same,normalized growth,"locus YDR195W, strain ref2",1
same,normalized growth,"locus YDR297W, strain sur2, active compounds read low",0.955
same,normalized growth,"locus YDR318W, strain mcm21, active compounds read low",0.989
same,normalized growth,"locus YDR334W, strain swr1, active compounds read low",0.941
same,normalized growth,"locus YDR335W, strain msn5, active compounds read low",0.95
same,normalized growth,"locus YDR388W, active compounds read low",0.947
same,normalized growth,"locus YDR392W, strain spt3, active compounds read low",0.721 (active)
same,normalized growth,"locus YDR502C, strain sam2, active compounds read low",0.964
same,normalized growth,"locus YEL003W, strain gim4, active compounds read low",0.959
same,normalized growth,"locus YEL037C, strain rad23, active compounds read low",0.958
same,normalized growth,"locus YEL061C, strain CIN8 (second series), active compounds read low",0.96
same,normalized growth,"locus YEL061C, strain CIN8, active compounds read low",0.968
same,normalized growth,"locus YER015W, strain faa2, active compounds read low",0.935
same,normalized growth,"locus YER016W, strain bim1, active compounds read low",0.961
same,normalized growth,"locus YER110C, active compounds read low",0.924
same,normalized growth,"locus YER111C, strain swi4, active compounds read low",0.978
same,normalized growth,"locus YER155C, strain BEM2 (second series), active compounds read low",0.915
same,normalized growth,"locus YER155C, strain BEM2, active compounds read low",0.96
same,normalized growth,"locus YER167W, strain BCK2, active compounds read low",0.968
same,normalized growth,"locus YFR010W, strain ubp6, active compounds read low",0.944
same,normalized growth,"locus YGL078C, strain dbp3, active compounds read low",0.994
same,normalized growth,"locus YGL086W, strain mad1, active compounds read low",0.986
same,normalized growth,"locus YGL167C, strain pmr1, active compounds read low",0.943
same,normalized growth,"locus YGL173C, strain kem1, active compounds read low",0.977
same,normalized growth,"locus YGL227W, strain vid30, active compounds read low",0.973
same,normalized growth,"locus YGL240W, strain doc1, active compounds read low",0.939
same,normalized growth,"locus YGL248W, strain PDE1, active compounds read low",0.967
same,normalized growth,"locus YGL253W, strain hxk2, active compounds read low",0.971
same,normalized growth,"locus YGR078C, strain PAC10, active compounds read low",0.964
same,normalized growth,"locus YGR135W, strain pre9, active compounds read low",0.95
same,normalized growth,"locus YGR229C, strain SMI1, active compounds read low",1.01
same,normalized growth,"locus YGR252W, strain gcn5, active compounds read low",1.1
same,normalized growth,"locus YHR013C, strain ard1, active compounds read low",0.926
same,normalized growth,"locus YHR027C, strain rpn1, active compounds read low",0.945
same,normalized growth,"locus YHR030C, strain SLT2, active compounds read low",0.963 and 1.06
same,normalized growth,"locus YHR079C, strain IRE1 (second series), active compounds read low",0.968
same,normalized growth,"locus YHR079C, strain IRE1, active compounds read low",1.04
same,normalized growth,"locus YHR094C, strain hxt1, active compounds read low",0.961
same,normalized growth,"locus YHR129C, strain ARP1, active compounds read low",0.966
same,normalized growth,"locus YHR142W, strain chs7, active compounds read low",0.919
same,normalized growth,"locus YHR200W, strain rpn10, active compounds read low",0.983
same,normalized growth,"locus YIL066C, strain RNR3, active compounds read low",0.971
same,normalized growth,"locus YIL073C, strain SPO22, active compounds read low",0.938
same,normalized growth,"locus YIL125W, strain kgd1, active compounds read low",0.979
same,normalized growth,"locus YIR030C, strain dcg1, active compounds read low",0.956
same,normalized growth,"locus YJL092W, strain hpr5, active compounds read low",0.957
same,normalized growth,"locus YJL095W, strain BCK1 (second series), active compounds read low",0.95
same,normalized growth,"locus YJL095W, strain BCK1, active compounds read low",0.935 and 1.06
same,normalized growth,"locus YJL115W, strain asf1, active compounds read low",0.939
same,normalized growth,"locus YJL129C, strain trk1, active compounds read low",0.949
same,normalized growth,"locus YJL134W, strain LCB3, active compounds read low",0.964
same,normalized growth,"locus YJL154C, strain vps35, active compounds read low",0.959
same,normalized growth,"locus YJL164C, strain tpk1, active compounds read low",0.929
same,normalized growth,"locus YJL166W, strain qcr8, active compounds read low",0.955
same,normalized growth,"locus YJL168C, strain set2, active compounds read low",0.965
same,normalized growth,"locus YJL187C, strain SWE1 (second series), active compounds read low",0.967
same,normalized growth,"locus YJL187C, strain SWE1, active compounds read low",0.954
same,normalized growth,"locus YJR043C, strain POL32, active compounds read low",1.08
